These results are taken from PubChem BioAssay (EPA / NIEHS).

Experiment [1] has as its target Bile acid receptor (Homo sapiens) (UniProt Q96RI1). The experiment can be described thus: ATG_IR1_CIS: Attagene CIS-FACTORIAL HepG2 Assay for human Nuclear Receptor Subfamily 1 Group H Member 4 (NR1H4), IR1 submotif (AID 2282946). Particulars: IR1 reporter transcription, actives raise or lower the signal. An outline of the steps:
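Cells (human HepG2) carry transiently transfected cis-promoter reporter transcription units. Compounds are incubated 24 h, total RNA is reverse-transcribed and amplified, and labelled fragments are resolved by capillary electrophoresis. Curves use DMSO as baseline.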

A short description of experiment [2]: ATG_GRE_CIS: Attagene CIS-FACTORIAL HepG2 Assay for human Glucocorticoid Response Elements (GRE) (AID 2282947). Conditions: HepG2 GRE cis-reporter, Attagene multiplex mRNA; actives raise or lower the signal. Summed up: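 Assay uses human hepatoma HepG2 cells transfected with cis-promoter reporter units, exposed 24 h. mRNA from reporters detected by RT-PCR plus capillary electrophoresis; DMSO serves as negative control and baseline.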

A short description of experiment [3]: ATG_ISRE_CIS: Attagene CIS-FACTORIAL HepG2 Assay for human Interferon Regulatory Factor 1 (IRF1) binding to an Interferon-Stimulated Response Element (ISRE) (AID 2282948). Particulars: HepG2 ISRE cis-reporter (Attagene), mRNA transcription readout; actives raise or lower the signal. An outline of the steps:
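Transiently transfected HepG2 cells carrying cis-element reporter units, dosed 24 hours. Reporter mRNA quantified by RT-PCR, fluorescent primer extension, HpaI digestion and capillary electrophoresis. Bidirectional fitting relative to DMSO.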

Experiment [4] is described as follows: ATG_M_06_CIS: Attagene CIS-FACTORIAL HepG2 Assay for M06 Transcription Factor (Internal Marker) (AID 2282950). Conditions: HepG2 Attagene CIS-FACTORIAL M06 internal marker reporter; actives raise or lower the signal. Summed up: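 Internal background marker within multiplexed cis-reporter HepG2 system. Cells transiently transfected, dosed 24 h; reporter mRNA measured by RT-PCR, HpaI digestion and capillary electrophoresis. Bidirectional fit relative to DMSO.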

Experiment [5] addresses Hypoxia-inducible factor 1-alpha (Homo sapiens) (UniProt Q16665). The experiment is described as follows: ATG_HIF1a_CIS: Attagene CIS-FACTORIAL HepG2 Assay for human Hypoxia Inducible Factor 1 (HIF1A) (AID 2282951). Particulars: HepG2 Attagene cis-factorial HIF1a reporter transcription; actives raise or lower the signal. Summed up: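 HepG2, transient cis-reporter library, 24 h dosing. RNA → RT (oligo dT) → PCR → 6-FAM primer extension → HpaI → CE. Bidirectional curve fit vs DMSO.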

Experiment [6] has as its target Hepatocyte nuclear factor 6 (Homo sapiens) (UniProt Q9UBC0). The experiment is described as follows: ATG_HNF6_CIS: Attagene CIS-FACTORIAL HepG2 Assay for human Hepatocyte Nuclear Factor 6 (HNF6) (AID 2282952). Particulars: HepG2 Attagene cis-factorial HNF6 reporter transcription; actives raise or lower the signal. An outline of the steps:
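HepG2 cells transiently transfected with cis-element-driven multiplexed reporter units measuring endogenous transcription factor activity. After 24 h exposure, reporter mRNA quantified by RT-PCR, FAM-labelled fragments and capillary electrophoresis; bidirectional fitting versus DMSO.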

In experiment [7] the target is Heat shock factor protein 1 (Homo sapiens) (UniProt Q00613). The experiment is described as follows: ATG_HSE_CIS: Attagene CIS-FACTORIAL HepG2 Assay for human Heat Shock Transcription Factor 1 (HSE) (AID 2282953). Particulars: HepG2 HSE cis-reporter, Attagene RNA transcription; actives raise or lower the signal. Summed up: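 HepG2 cells transfected with cis-promoter reporter units sensing endogenous transcription factor activity; reporter mRNA quantified 24 h post-dose by RT-PCR and capillary electrophoresis of 6-FAM-labelled products. Bidirectional fitting against DMSO.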

A short description of experiment [8]: ATG_MRE_CIS: Attagene CIS-FACTORIAL HepG2 Assay for human Metal Responsive Element (MRE) (AID 2282954). Conditions: HepG2 MRE cis-reporter transcription, Attagene multiplex; actives raise or lower the signal. Summed up:
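After a 24 h chemical exposure, transiently transfected HepG2 cells yield RNA whose reporter sequences are amplified, FAM-labelled and sized by capillary electrophoresis. Curves are fitted bidirectionally relative to DMSO.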

Experiment [9] can be described thus: ATG_PBREM_CIS: Attagene CIS-FACTORIAL HepG2 Assay for human Phenobarbital-responsive Enhancer Module (PBREM) (AID 2282955). Particulars: HepG2 PBREM cis-reporter, Attagene multiplexed transcription; actives raise or lower the signal. Summed up: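 HepG2, transient MRTU transfection, 24 h dosing; RNA → oligo(dT) RT → PCR → 6-FAM extension → HpaI → CE. Bidirectional fit vs DMSO.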

For experiment [10], the target named is Paired box protein Pax-6 (Homo sapiens) (UniProt P26367). The experiment is described as follows: ATG_Pax6_CIS: Attagene CIS-FACTORIAL HepG2 Assay for human Paired Box 6 (PAX6) (AID 2282956). Particulars: HepG2 CIS-FACTORIAL PAX6 reporter transcription, RNA readout; actives raise or lower the signal. An outline of the steps: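 HepG2 cells transiently transfected with cis-promoter-driven multiplexed reporter units sensing endogenous transcription factor activity; 24 h chemical exposure. Reporter mRNA quantified by RT-PCR, 6-FAM labelling, HpaI digestion and capillary electrophoresis; bidirectional fit versus DMSO baseline.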

Experiment [11] can be described thus: ATG_PXRE_CIS: Attagene CIS-FACTORIAL HepG2 Assay for human Pregnane X Receptor Element (PXRE) (AID 2282957). Particulars: HepG2 Attagene CIS-FACTORIAL PXRE reporter, mRNA; actives raise or lower the signal. Summed up:
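HepG2 cells transiently transfected with cis-element-driven multiplexed reporter units; after 24 h chemical exposure, reporter mRNA measured by RT-PCR, 6-FAM labelling, HpaI digestion and capillary electrophoresis. Bidirectional fitting relative to DMSO.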

Experiment [12] is described as follows: ATG_PPRE_CIS: Attagene CIS-FACTORIAL HepG2 Assay for human Peroxisome Proliferator-activated Response Element (PPRE) (AID 2282958). Conditions: HepG2 PPRE cis-element reporter, Attagene transcription factor profiling; actives raise or lower the signal. Summed up: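 Transcript-level reporter induction in transfected HepG2 cells after 24 h chemical exposure, quantified by fluorescence from RT-PCR products separated by capillary electrophoresis.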

Experiment [13] can be described thus: ATG_Sox_CIS: Attagene CIS-FACTORIAL HepG2 Assay for human SRY-box transcription factor (SOX) (AID 2282960). Conditions: HepG2 Attagene cis-factorial SOX reporter, mRNA; actives raise or lower the signal. Summed up:
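Cells were transfected with reporter constructs under cis-regulatory promoters, then exposed to chemicals for 24 h. Reporter transcripts were quantified by fluorescence after RT-PCR and capillary electrophoresis; activity was fitted in both directions against DMSO.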

Experiment [14] has as its target Transcription factor Sp1 (Homo sapiens) (UniProt P08047). The experiment can be described thus: ATG_Sp1_CIS: Attagene CIS-FACTORIAL HepG2 Assay for human Specificity Protein 1 (Sp1) (AID 2282961). Conditions: HepG2 Sp1 cis-reporter transcription, actives raise or lower the signal. Summed up:
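Measures mRNA induction of an Sp1-linked reporter in HepG2 cells 24 h post-dosing. Multiplexed reporters read by RT-PCR and capillary electrophoresis; DMSO serves as negative control and baseline.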

The nature of experiment [15]: ATG_SREBP_CIS: Attagene CIS-FACTORIAL HepG2 Assay for human Sterol Regulatory Element Binding (SREBP) (AID 2282962). Particulars: HepG2 Attagene cis-factorial SREBP reporter, mRNA; actives raise or lower the signal. Summed up:
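HepG2 cells transiently transfected with multiplexed cis-promoter reporter units sensing endogenous transcription factors; reporter mRNA measured 24 h after dosing by RT-PCR, 6-FAM labeling, HpaI digestion and capillary electrophoresis. Bidirectional fit versus DMSO.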

Experiment [16] addresses Signal transducer and activator of transcription 3 (Homo sapiens) (UniProt P40763). The experiment is described as follows: ATG_STAT3_CIS: Attagene CIS-FACTORIAL HepG2 Assay for human Signal Transducer and Activator of Transcription 3 (STAT3) (AID 2282963). Particulars: HepG2, Attagene cis-factorial STAT3 reporter transcription; actives raise or lower the signal. Summed up: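 After a 24 h compound incubation, total RNA from MRTU-transfected HepG2 cells was converted to cDNA and reporter sequences PCR-amplified, labelled and profiled by capillary electrophoresis. Gain and loss of signal were referenced to DMSO.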

Experiment [17] is described as follows: ATG_TA_CIS: Attagene CIS-FACTORIAL HepG2 Assay for human TA Basal Promoter (AID 2282964). Conditions: HepG2 Attagene CIS-factorial TA basal promoter reporter; actives raise or lower the signal. An outline of the steps: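 HepG2 cells transiently transfected with multiple reporter units under cis promoter elements, reporting endogenous transcription factor activity; this endpoint tracks the TA basal promoter as background control. Reporter mRNA after 24 h dosing measured by RT-PCR/capillary electrophoresis; bidirectional fits versus DMSO.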

A short description of experiment [18]: ATG_GLI_CIS: Attagene CIS-FACTORIAL HepG2 Assay for human Zinc Finger Protein GLI1 (AID 2282945). Conditions: HepG2, Attagene cis-factorial reporter mRNA, GLI element; actives raise or lower the signal. Summed up: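 Bidirectional curve fits relative to DMSO, using reporter mRNA levels from RT-PCR plus capillary electrophoresis. Cells were HepG2 transiently carrying cis-regulated reporter constructs, harvested 24 h after dosing.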

Experiment [19] can be described thus: ATG_RORE_CIS: Attagene CIS-FACTORIAL HepG2 Assay for human RAR-related Orphan Receptor Element (RORE) (AID 2282959). Particulars: HepG2 Attagene cis-factorial RORE reporter, mRNA; actives raise or lower the signal. An outline of the steps: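 Multiplexed reporter assay measuring mRNA induction from a cis promoter element in transiently transfected HepG2 cells after 24 h treatment. Detection via RT-PCR and capillary electrophoresis fluorescence; DMSO serves as baseline.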

Activity calls are given as the source filed them. The calls were made as follows: active = hit-call score of the fitted dose curve at least 0.9, where 1 is the maximum; inactive = score below 0.9.

Hypoxia-inducible factor 1-alpha (Homo sapiens), sequence (Q16665 whole entry, looked up): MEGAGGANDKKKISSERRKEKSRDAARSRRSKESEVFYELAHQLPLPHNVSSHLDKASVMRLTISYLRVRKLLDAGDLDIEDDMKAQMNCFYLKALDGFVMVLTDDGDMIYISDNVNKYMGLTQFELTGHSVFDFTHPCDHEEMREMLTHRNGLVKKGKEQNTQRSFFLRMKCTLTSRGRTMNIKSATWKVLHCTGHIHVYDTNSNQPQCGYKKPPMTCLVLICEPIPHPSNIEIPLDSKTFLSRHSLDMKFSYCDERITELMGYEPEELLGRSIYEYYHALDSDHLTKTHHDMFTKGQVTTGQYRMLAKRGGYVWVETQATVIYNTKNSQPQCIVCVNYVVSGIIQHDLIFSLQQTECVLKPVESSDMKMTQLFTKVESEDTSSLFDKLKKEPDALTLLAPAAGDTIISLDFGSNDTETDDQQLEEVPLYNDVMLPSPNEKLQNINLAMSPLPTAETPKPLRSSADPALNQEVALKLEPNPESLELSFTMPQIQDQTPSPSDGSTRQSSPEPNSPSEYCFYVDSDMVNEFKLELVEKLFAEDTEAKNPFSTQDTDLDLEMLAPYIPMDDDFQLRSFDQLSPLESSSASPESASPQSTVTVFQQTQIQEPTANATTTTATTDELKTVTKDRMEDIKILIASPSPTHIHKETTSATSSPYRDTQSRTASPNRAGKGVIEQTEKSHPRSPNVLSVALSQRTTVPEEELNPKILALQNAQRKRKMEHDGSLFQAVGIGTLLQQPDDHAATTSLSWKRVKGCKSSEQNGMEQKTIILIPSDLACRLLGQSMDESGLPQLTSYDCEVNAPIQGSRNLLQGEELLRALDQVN
Bile acid receptor (Homo sapiens), sequence (Q96RI1 whole entry, looked up, the tested form may be a part): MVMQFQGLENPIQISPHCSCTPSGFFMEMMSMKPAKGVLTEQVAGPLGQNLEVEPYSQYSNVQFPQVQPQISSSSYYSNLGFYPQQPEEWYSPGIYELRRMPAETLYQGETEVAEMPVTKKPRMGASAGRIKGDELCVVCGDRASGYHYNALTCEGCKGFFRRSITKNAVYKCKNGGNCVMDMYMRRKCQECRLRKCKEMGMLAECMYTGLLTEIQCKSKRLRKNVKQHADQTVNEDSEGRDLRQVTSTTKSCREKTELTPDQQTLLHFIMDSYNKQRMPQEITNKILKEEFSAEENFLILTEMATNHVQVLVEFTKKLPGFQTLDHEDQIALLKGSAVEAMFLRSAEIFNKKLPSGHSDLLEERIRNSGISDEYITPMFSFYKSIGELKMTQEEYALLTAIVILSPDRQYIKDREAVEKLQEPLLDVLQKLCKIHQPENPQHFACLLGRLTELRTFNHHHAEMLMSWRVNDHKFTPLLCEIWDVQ
Heat shock factor protein 1 (Homo sapiens), sequence (Q00613 whole entry, looked up): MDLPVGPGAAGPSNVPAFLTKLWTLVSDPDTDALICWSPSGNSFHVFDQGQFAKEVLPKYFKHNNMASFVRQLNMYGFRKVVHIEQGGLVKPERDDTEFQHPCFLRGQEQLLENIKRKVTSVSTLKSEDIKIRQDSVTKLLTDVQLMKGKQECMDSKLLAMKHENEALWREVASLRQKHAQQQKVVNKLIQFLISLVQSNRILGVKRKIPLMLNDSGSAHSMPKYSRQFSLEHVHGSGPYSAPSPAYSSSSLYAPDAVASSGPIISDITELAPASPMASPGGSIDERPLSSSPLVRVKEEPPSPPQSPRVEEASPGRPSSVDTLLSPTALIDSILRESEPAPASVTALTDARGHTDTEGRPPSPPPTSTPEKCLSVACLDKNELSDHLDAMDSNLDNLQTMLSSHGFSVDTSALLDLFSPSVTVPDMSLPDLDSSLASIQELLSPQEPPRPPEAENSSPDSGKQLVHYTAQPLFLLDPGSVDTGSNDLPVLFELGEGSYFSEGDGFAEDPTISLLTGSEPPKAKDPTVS
Hepatocyte nuclear factor 6 (Homo sapiens), sequence (Q9UBC0 whole entry, looked up, the tested form may be a part): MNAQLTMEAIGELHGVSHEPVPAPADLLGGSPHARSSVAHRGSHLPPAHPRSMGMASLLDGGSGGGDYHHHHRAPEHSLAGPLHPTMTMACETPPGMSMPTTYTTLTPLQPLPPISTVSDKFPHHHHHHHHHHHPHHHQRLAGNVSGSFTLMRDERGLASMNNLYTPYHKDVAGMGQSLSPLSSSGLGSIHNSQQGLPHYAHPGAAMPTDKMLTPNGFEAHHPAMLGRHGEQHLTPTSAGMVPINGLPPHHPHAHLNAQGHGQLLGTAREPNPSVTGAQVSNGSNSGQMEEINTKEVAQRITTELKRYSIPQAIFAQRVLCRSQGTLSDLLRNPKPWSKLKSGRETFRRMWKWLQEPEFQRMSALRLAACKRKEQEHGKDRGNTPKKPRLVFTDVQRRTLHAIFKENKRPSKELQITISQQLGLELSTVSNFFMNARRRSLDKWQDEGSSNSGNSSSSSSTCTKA
Signal transducer and activator of transcription 3 (Homo sapiens), sequence (P40763 whole entry, looked up): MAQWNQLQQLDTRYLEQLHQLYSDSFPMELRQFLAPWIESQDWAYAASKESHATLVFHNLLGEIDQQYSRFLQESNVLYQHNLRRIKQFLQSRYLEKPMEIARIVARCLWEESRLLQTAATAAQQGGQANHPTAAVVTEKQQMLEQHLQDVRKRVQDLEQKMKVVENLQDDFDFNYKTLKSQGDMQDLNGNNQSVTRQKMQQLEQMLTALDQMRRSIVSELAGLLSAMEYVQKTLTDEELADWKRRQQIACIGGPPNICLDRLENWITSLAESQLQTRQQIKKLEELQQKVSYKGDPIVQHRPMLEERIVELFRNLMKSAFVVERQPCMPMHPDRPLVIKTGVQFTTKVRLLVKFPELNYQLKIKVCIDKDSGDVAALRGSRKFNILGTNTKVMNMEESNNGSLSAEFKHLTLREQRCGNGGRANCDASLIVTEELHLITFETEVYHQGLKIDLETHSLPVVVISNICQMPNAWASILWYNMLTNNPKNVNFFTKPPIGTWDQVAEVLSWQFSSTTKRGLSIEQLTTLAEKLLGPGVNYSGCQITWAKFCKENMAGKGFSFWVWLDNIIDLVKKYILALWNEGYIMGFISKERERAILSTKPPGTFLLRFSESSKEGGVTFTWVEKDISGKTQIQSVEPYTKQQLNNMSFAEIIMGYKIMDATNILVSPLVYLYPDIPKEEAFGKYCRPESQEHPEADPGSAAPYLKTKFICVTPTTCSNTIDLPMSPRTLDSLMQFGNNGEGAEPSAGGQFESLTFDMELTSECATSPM
Paired box protein Pax-6 (Homo sapiens), sequence (P26367 whole entry, looked up): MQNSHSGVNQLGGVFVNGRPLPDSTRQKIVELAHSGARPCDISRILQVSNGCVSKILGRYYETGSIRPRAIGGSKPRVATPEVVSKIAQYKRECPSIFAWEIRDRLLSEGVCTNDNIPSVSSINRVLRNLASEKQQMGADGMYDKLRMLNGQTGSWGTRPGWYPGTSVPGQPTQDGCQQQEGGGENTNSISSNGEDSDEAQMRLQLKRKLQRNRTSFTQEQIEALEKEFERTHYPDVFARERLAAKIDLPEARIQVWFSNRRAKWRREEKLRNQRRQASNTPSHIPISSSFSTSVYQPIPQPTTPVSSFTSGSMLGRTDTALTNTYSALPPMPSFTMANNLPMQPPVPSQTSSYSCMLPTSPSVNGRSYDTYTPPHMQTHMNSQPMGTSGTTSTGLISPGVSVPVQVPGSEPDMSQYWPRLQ
Transcription factor Sp1 (Homo sapiens), sequence (P08047 whole entry, looked up): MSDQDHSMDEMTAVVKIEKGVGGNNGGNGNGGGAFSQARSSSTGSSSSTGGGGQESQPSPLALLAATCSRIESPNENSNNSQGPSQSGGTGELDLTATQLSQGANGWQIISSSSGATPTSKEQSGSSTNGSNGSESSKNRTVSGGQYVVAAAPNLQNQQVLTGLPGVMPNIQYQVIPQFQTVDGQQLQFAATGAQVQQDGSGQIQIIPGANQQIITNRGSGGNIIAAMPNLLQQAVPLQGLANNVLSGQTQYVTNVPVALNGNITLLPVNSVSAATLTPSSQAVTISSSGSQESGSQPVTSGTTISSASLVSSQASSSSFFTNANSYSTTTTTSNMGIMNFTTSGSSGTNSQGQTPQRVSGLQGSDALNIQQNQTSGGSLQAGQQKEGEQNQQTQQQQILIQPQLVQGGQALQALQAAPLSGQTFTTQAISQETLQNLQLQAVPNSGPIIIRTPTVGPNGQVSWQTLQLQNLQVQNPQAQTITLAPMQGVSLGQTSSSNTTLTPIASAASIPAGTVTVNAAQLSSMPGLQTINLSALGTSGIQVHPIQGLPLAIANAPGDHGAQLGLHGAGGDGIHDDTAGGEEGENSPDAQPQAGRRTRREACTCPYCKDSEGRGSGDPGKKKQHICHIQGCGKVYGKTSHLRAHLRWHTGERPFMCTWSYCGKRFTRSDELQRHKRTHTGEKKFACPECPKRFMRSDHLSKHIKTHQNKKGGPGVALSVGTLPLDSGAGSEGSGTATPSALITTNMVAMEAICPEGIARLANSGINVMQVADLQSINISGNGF

By AC50 is commonly meant the midpoint of the concentration-response curve, whichever way the signal moves. Consider `CCCCCCCCCCCC(=O)OC`, for which the result in experiment [1], in experiment [2], in experiment [3], in [4], in experiment [5] and in experiment [6] was inactive. The outcome in [7], in experiment [8], in experiment [9], in [10], in [11] and in experiment [12] was inactive. Further, the outcome in [13], in experiment [14], in [16] and in experiment [17] was inactive. The AC50 in experiment [15] was 59.6 µM (active).
`Cc1nc(C)nc(N2C[C@@H](C)N(c3ccnc([C@@H](C)O)n3)[C@@H](C)C2)n1`: the outcome in [1], in [2], in experiment [3], in experiment [4], in experiment [5] and in experiment [6] was inactive. For the same compound, the result in experiment [7], in experiment [8], in experiment [10], in [11], in experiment [13] and in [14] was inactive. For the same compound, the compound was called inactive in experiment [15], in [16] and in experiment [17].
Regarding `CCCCCCCCCCC`, the compound was classed as inactive in experiment [18], in [2], in [3], in [4], in experiment [5] and in experiment [6]. In addition, the result in experiment [7], in experiment [8], in experiment [9], in [10], in experiment [11] and in [19] was inactive. For the same compound, the outcome in [13], in [14], in experiment [15], in [16] and in experiment [17] was inactive.
Consider `CCCCCCCCCCO`, for which the call in experiment [1], in [2], in [3], in [4], in experiment [5] and in experiment [6] was inactive. Further, the outcome in experiment [7], in [10], in experiment [11], in [19], in [14] and in experiment [15] was inactive. Moreover, the call in experiment [16] and in [17] was inactive. The AC50 in [8] was 160 µM (active).
